Laboratory results reported in PubChem BioAssay AID1159580 (chemical genetic matrix, 2015).
“And” between values parts separate entries of the source, which are not always exact repeats. Equal values may be shown once. In all, about 5,500 compounds went through this assay and about 2,000 (36%) were called active. Inconclusive results (about 18%) are left out. Cut-off read from the data, not from the text of the source: active = normalized growth mostly below about 0.91 (no sharp cut-off); inconclusive = no clear call, values can overlap the other calls; inactive = mostly above about 0.92. Some of the results follow.

Assay: chemical genetic growth profiling, strain panel (AID 1159580);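 note: tested at 20 µM; growth read once vehicle control cultures reached saturation at 30 °C; 1 = growth at the plate median or of vehicle wells; lower values mean less growth of the strain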
Details: S. cerevisiae deletion strains, growth OD

Measured: normalized growth

NNc1nncc2ccccc12
inactive: locus YAL013W, strain DEP1, active compounds read low 1.01 | locus YAL021C, strain ccr4, active compounds read low 0.991 | locus YAL026C, strain drs2, active compounds read low 0.973 | locus YAL030W, strain snc1, active compounds read low 1 | locus YAL040C, strain CLN3, active compounds read low 0.995 | locus YBL061C, strain skt5, active compounds read low 0.993 | locus YBR009C, strain hhf1, active compounds read low 0.983 | locus YBR021W, strain FUR4, active compounds read low 0.973 | locus YBR023C, strain chs3, active compounds read low 0.986 | locus YBR171W, strain sec66, active compounds read low 0.997 | locus YBR229C, strain ROT2, active compounds read low 1.01 | locus YBR231C, strain swc5, active compounds read low 0.981 | locus YBR279W, strain paf1, active compounds read low 0.996 | locus YCL011C, strain gbp2, active compounds read low 0.973 | locus YCL016C, strain dcc1, active compounds read low 0.969 | locus YCL029C, strain bik1, active compounds read low 1 | locus YCL061C, strain MRC1 (second series), active compounds read low 1 | locus YCL061C, strain MRC1, active compounds read low 0.988 | locus YCL069W, strain vba3, active compounds read low 1 | locus YCR088W, strain abp1, active compounds read low 0.999 | locus YDL005C, strain med2, active compounds read low 0.992 | locus YDL035C, strain GPR1, active compounds read low 1.02 | locus YDL040C, strain nat1, active compounds read low 1.01 | locus YDL074C, strain BRE1, active compounds read low 0.997 | locus YDL101C, strain DUN1, active compounds read low 1 | locus YDL134C, strain PPH21, active compounds read low 1.01 | locus YDL185W, strain tfp1, active compounds read low 0.999 | locus YDL192W, strain arf1, active compounds read low 0.999 | locus YDR001C, strain nth1, active compounds read low 0.997 | locus YDR069C, strain doa4, active compounds read low 1.02 | locus YDR101C, strain arx1, active compounds read low 1.01 | locus YDR137W, strain rgp1, active compounds read low 1.02 | locus YDR150W, strain NUM1, active compounds read low 1 | locus YDR159W, strain sac3, active compounds read low 1.03 | locus YDR162C, strain NBP2, active compounds read low 1.01 | locus YDR195W, strain ref2 1.06 | locus YDR297W, strain sur2, active compounds read low 1.02 | locus YDR318W, strain mcm21, active compounds read low 0.984 | locus YDR334W, strain swr1, active compounds read low 0.986 | locus YDR335W, strain msn5, active compounds read low 1.02 | locus YDR363W, strain ESC2, active compounds read low 0.997 | locus YDR388W, active compounds read low 0.993 | locus YDR392W, strain spt3, active compounds read low 0.878 | locus YDR502C, strain sam2, active compounds read low 0.986 | locus YEL003W, strain gim4, active compounds read low 0.989 | locus YEL037C, strain rad23, active compounds read low 1 | locus YEL061C, strain CIN8 (second series), active compounds read low 1 | locus YEL061C, strain CIN8, active compounds read low 1 | locus YER002W, strain NOP16, active compounds read low 0.995 | locus YER015W, strain faa2, active compounds read low 0.978 | locus YER016W, strain bim1, active compounds read low 1 | locus YER110C, active compounds read low 0.993 | locus YER111C, strain swi4, active compounds read low 0.986 | locus YER155C, strain BEM2 (second series), active compounds read low 0.947 | locus YER155C, strain BEM2, active compounds read low 1.02 | locus YER167W, strain BCK2, active compounds read low 1.01 | locus YFR010W, strain ubp6, active compounds read low 0.985 | locus YGL078C, strain dbp3, active compounds read low 0.999 | locus YGL086W, strain mad1, active compounds read low 0.996 | locus YGL167C, strain pmr1, active compounds read low 0.995 | locus YGL173C, strain kem1, active compounds read low 0.99 | locus YGL227W, strain vid30, active compounds read low 0.999 | locus YGL240W, strain doc1, active compounds read low 1 | locus YGL248W, strain PDE1, active compounds read low 0.99 | locus YGL253W, strain hxk2, active compounds read low 1.01 | locus YGR135W, strain pre9, active compounds read low 0.96 | locus YGR252W, strain gcn5, active compounds read low 0.941 | locus YHR013C, strain ard1, active compounds read low 0.986 | locus YHR027C, strain rpn1, active compounds read low 1 | locus YHR030C, strain SLT2, active compounds read low 1 and 1.02 | locus YHR079C, strain IRE1 (second series), active compounds read low 0.993 | locus YHR079C, strain IRE1, active compounds read low 1.01 | locus YHR094C, strain hxt1, active compounds read low 0.997 | locus YHR129C, strain ARP1, active compounds read low 0.997 | locus YHR142W, strain chs7, active compounds read low 0.997 | locus YHR200W, strain rpn10, active compounds read low 0.997 | locus YIL066C, strain RNR3, active compounds read low 1 | locus YIL073C, strain SPO22, active compounds read low 0.992 | locus YIL125W, strain kgd1, active compounds read low 1.01 | locus YIR030C, strain dcg1, active compounds read low 0.996 | locus YJL092W, strain hpr5, active compounds read low 0.988 | locus YJL095W, strain BCK1 (second series), active compounds read low 0.999 | locus YJL095W, strain BCK1, active compounds read low 0.971 and 0.995 | locus YJL115W, strain asf1, active compounds read low 0.996 | locus YJL129C, strain trk1, active compounds read low 0.994 | locus YJL134W, strain LCB3, active compounds read low 1 | locus YJL154C, strain vps35, active compounds read low 0.998 | locus YJL164C, strain tpk1, active compounds read low 0.993 | locus YJL166W, strain qcr8, active compounds read low 1 | locus YJL168C, strain set2, active compounds read low 0.989 | locus YJL187C, strain SWE1 (second series), active compounds read low 1 | locus YJL187C, strain SWE1, active compounds read low 1.01 | locus YJR043C, strain POL32, active compounds read low 1
